# Assay outcomes (PubChem BioAssay)
# This is one part of a sample in which hits are shown more often than they occur.
# Pf Dd2 inh: qHTS Primary assay for Inhibitors of Plasmodium falciparum Dd2 growth in vitro. P. falciparum Dd2 growth, SYBR Green, 72 h. AID 1347417, 2020. 4.3% of 120,000 active. Potency, µM (titrated, usually from 28.9 µM), for the others: at the highest dose activity, negative = inhibition, actives largely listed as inhibitors; active means well fitted inhibition curve with a large enough effect;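 further: plate controls were DMSO vehicle for no effect and reference drug for full effect; nearly all actives have a fitted effect of over 65% in size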
#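 Readout: SYBR Green fluorescence, 485 nm excitation, 535 nm emission, after ~16 h lysis at 37C. Before that, Dd2-infected red cells (2.5% hematocrit) grew 72 h with compound, 29 uM top final concentration.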
# Numbers without * were called inactive; i = inactive; [ ] = remark or other dose. Potency means the concentration at half of the fitted maximal effect.
SMILES,Pf Dd2 inh
CCOCCCNC(=O)N1CC(Oc2cccc(-c3nc(C)no3)c2)C1,5%[5.79 µM]
C[S+](=O)([O-])N1CCC2(CC1)C(=NC1CCCC1)NC(=O)N2c1cc(F)cc(F)c1,24%
Cc1cnc(CC2CCCNC2)n1Cc1ccc(F)cc1 (centres undefined),-26%
COC[C@@H]1CN(Cc2ccc(OC)cc2)C[C@H]1C(=O)N(C)C,-17%
c1ccc(COc2ccc(CN3CCSCC3)cc2)nc1,-1%
CC1=C(C(=O)Nc2ccc(C)cc2C)C(c2ccc([N+](=O)[O-])cc2)n2ncc(C(=O)Nc3ccc(F)cc3)c2N1 (centres undefined),1µM*
COc1ccc(-c2nc3c(c(-c4ccccc4)n2)CN(C(=O)c2cccc(Cl)c2)CC3)cc1,i
Cn1cc(-c2cn(C)c(=O)n3cc(COc4ccc(Cl)cc4)nc23)cn1,i
Cc1occc1C(=O)N1CC(F)(F)C[C@H]1c1nnc(C2CC2)o1,8%
COc1ccc(-c2noc(CN(C(=O)c3ccccc3Cl)C(C)C)n2)cc1,-4%
Cc1cc(Cl)ccc1S(=O)(=O)N(C)CC1CCOC1 (centres undefined),-21%
COC1C(=O)N(C2CCN(Cc3ccc(F)c(F)c3)CC2)C12CCOCC2 (centres undefined),-29%
CCc1noc(C)c1C(=O)N1CCCC(CO)(CC=C(C)C)C1 (centres undefined),-13%
CS(=O)(=O)N1CCCN(C(=O)C2CCCCC2)c2ccccc21,33%
COc1cccc([C@@H]2CCN(Cc3ccc(NC(C)=O)cc3)C[C@H]2O)c1,-7%
COCCNC(=O)c1cc2c(=O)[nH]c(-c3ccccc3)cn2n1,-6%
CCOc1ccc(C2=CC(c3cc(Br)ccc3F)n3ncnc3N2)cc1Cl (centres undefined),11µM*
CCNC(=O)NCC1Cn2cccc2CN1C (centres undefined),-16%
CC(=O)Nc1ccccc1-c1nc2ccccc2n(C(C)C(=O)c2ccc(C)c(C)c2)c1=O (centres undefined),-11%
O=C(c1ccc(Cl)cc1)N1CCC(OC2CCN(Cc3cccnc3)CC2)CC1,i
Cc1ccc(NC(=O)O[C@@H]2CC[C@]3(C)[C@H](CC[C@H]4OC(=O)C[C@H]43)[C@]2(C)CO)cc1,i
CCN(CC)C(=O)C[C@@H]1c2nc(NC(=O)c3ccc(F)cc3)sc2C[C@@H]2[C@](C)(CO)[C@H](O)CC[C@]21C,-12%
O=C(COc1ccccc1)N[C@H]1CO[C@H]2[C@@H]1OC[C@@H]2n1nnnc1Oc1ccc(-n2ccnc2)cc1,-11%
CC(C)C(=O)N1Cc2ccccc2CC2(CCCN2C)C1 (centres undefined),10µM*
COc1cccc(C(=O)NC2CCN(c3cc(C(F)(F)F)nc(C)n3)CC2)c1OC,11µM*
SMILES,Pf Dd2 inh
CC(C)N1C(=O)C2(CCCCC2)C1C(=O)N1CCN(C)CC1 (centres undefined),-18%
COCCNC(=O)[C@H]1C[C@H](Oc2cccnc2)CN1C(=O)Cc1cccc(OC)c1,1%
CC(=O)Nc1ccc(C2(C(=O)NCc3ccc4c(c3)OCO4)CCC2)cc1,-4%
CC(C)CCNC(=O)C1CCC(CNS(=O)(=O)c2cccc3nsnc23)CC1 (centres undefined),3.2µM*
COC(=O)c1ccccc1NC(=O)CSc1n[nH]c(C)n1,53%
Cc1nn(-c2ccc(C(F)(F)F)cc2)c(C)c1[C@@H]1C=C[C@@H](NC(=O)COc2ccccc2)C1,-4%
COc1ccccc1C(=O)N1C[C@H](c2nc(-c3ccncc3)no2)[C@@H](C)C1,i
Cc1oc(-c2cccc(Oc3ccccc3)c2)nc1CN1CC[C@H](N(C)C)C1,-13%
COc1ccc(C(=O)Nc2ccc3c(c2)CN(Cc2ccc(F)cc2)C(=O)C(C)O3)c(OC)c1 (centres undefined),i
CCOC(=O)N1CCc2c(sc(NCc3cccc(F)c3)c2C(=O)Nc2ccc(OC)cc2OC)C1,4µM*
CCCN1CCN(CCCNC(=O)Cn2nc(C)n3c(cc4c(OC)cccc43)c2=O)CC1,-4%
CCOCc1nc(C2CCCN(C(=O)c3cccc(F)c3)C2)no1 (centres undefined),-11%
CCCN1CCC(N2CCC(C(=O)Nc3cccc(-c4cccc(F)c4)c3)CC2)CC1,2.2µM*
O=C(CCCc1ccccc1)Nc1cccc(-c2nnc3n2CCCC3)c1,4.5µM*
CNC(=O)CN1CCCC(N2CCN(c3cccc(C(F)(F)F)c3)CC2)C1 (centres undefined),-23%
O=C1NCCCCCN(C(=O)CN2CCCC2=O)[C@H]2CCC[C@@H]12,23%
Cc1ccc(NC(=O)CSc2nc(-c3ccc(F)cc3)nc3c2Cc2c(CO)cnc(C)c2O3)cc1C,9%
O=C(Cc1ccsc1)N1CCC2(CC1)CC(N(Cc1ccccc1)C1CC1)CCO2 (centres undefined),-9%
Cc1ccc(-c2ncc(C(=O)N3CCOC(CCN)C3)c(=O)[nH]2)cc1 (centres undefined),-2%
O=C(c1cccnc1)N1CCC2(CC1)C(=NC1CCCC1)NC(=O)N2c1cc(F)cc(F)c1,10%
CC(=O)N[C@@H]1CN(C(=O)c2[nH]c3c(C)ccc(C)c3c2C)C[C@H]1C(C)C,-26%
CCCCN(CC)CCCNC(=O)c1cc2c(-c3ccc(OC)c(OC)c3)nn(C)c2s1,7.9µM*
Cc1ccc(-c2nnc(C3CN(C(=O)c4cccnc4C)CC34CCOCC4)o2)cc1 (centres undefined),-14%
COc1ccc(Cl)cc1NC(=O)N1CCC(OC2CCN(S(C)(=O)=O)CC2)CC1,18%
O=C1CC2(CCN(C(=O)CCn3cc(Cl)cn3)C2)C(=O)N1 (centres undefined),4%
SMILES,Pf Dd2 inh
Cc1oc2c(c1C(=O)NCCN(C)C)CN(C(=O)c1ccncc1)CC2,-9%
COc1ccc(CNC(=O)CSc2ncc3c(n2)-c2ccc(Cl)cc2N(Cc2ccccc2)S3(=O)=O)cc1,-14%
COc1cc(OC)c(NC(=O)c2ccc3c(c2)N(Cc2ccc(C)cc2)CCS3)cc1Cl,11µM*
CCOc1cc(CN2CCC(C(Cc3ccccc3F)N(C)C(=O)c3cccs3)CC2)ccc1O (centres undefined),4µM*
CC(=O)N1Cc2ccccc2CC2(CCCN2CC2CCCC2)C1 (centres undefined),10µM*
CCOc1ccccc1CNCc1c(C(=O)O)n(Cc2ccccc2)c2cc(OC)ccc12,-17%
CN(C)c1cccc(-c2cn(C)c(=O)n3cc(CN4CCNC(=O)C4)nc23)c1,-13%[44.1 µM]
Cc1ccc(NC(=O)c2ccc3c(=O)n4nc(Nc5ccccc5C)sc4nc3c2)cc1C,-2%
O=C(c1ccncc1)N1CCC2(CC1)NCCc1c2[nH]c2ccccc12,i
COc1ccccc1NC(=O)c1ccc2c(Cl)c3c(nc2c1)CCCC3,12%
Cc1ccc(SCc2ccc(-c3nc(C4CCOC4)no3)o2)cc1 (centres undefined),-26%
Cc1cccc(C2CCCN(C(=O)c3cn(CCc4ccccc4)nn3)C2)c1 (centres undefined),i
COc1ccccc1NC(=O)N(Cc1ccc2c(c1)OCO2)C1CCN(Cc2ccccc2)CC1,11µM*
COc1ccc(NC(=O)c2ccc3c(c2)c(C)c(C)n3Cc2ccc(F)cc2)cc1,-17%
COCCCn1c(C)cnc1C1CCN(C(=O)NCc2ccc(C)cc2)C1 (centres undefined),-6%
CCOc1ncccc1C(=O)N1C[C@H](OCC)[C@@H](O)C1,2%
c1cc(-c2cc(-c3ccncc3)c3cncn3c2)c2[nH]ncc2c1,i
COc1ccccc1-c1nc(COC(=O)C2=CN(Cc3ccccc3)S(=O)(=O)N=C2C)no1,i
CCN(CC)CC[C@H]1CN(C(=O)NC2CCCCC2)CC[C@H]1CC(=O)O,28%[44.1 µM]
CNc1nccc(N2CCC(CC(=O)NCc3cc(OC)cc(OC)c3)CC2)n1,-19%
COCCNc1nc2cc(-c3nc(-c4cccnn4)no3)ccc2n1C,6.3µM*
